# PglD inh: C. jejuni PglD acetyltransferase inhibitors, primary screen, biochemical, DTNB colorimetric, single point; inhibition, % at 12.5 µM; AID 602405, 2012; purified PglD enzyme, DTNB colorimetric CoA detection; 0.098% of 360,000 active; in the data active = inhibition above about 16%, passing the limit was not always enough
# ARNT TACC3 PPI: disruptors of ARNT/TACC3 protein interaction, primary screen, biochemical, AlphaScreen, single concentration; Transforming acidic coiled-coil-containing protein 3 (Homo sapiens), Q9Y6A5; AlphaScreen His-ARNT PAS-B/GST-TACC3 binding, luminescence; TACC3 fragment carries E629A point mutation; inhibition, % at 9.99 µM; 0.66% of 390,000 active;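 active = mean inhibition of replicates at least 50% and at least half of replicates each reaching 50%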;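 note: 0% = complete ARNT plus TACC3 wells and 100% = ARNT alone without TACC3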
# F508del corr: F508del CFTR correction, initial screen, CFBE line, single point; activity (quench increase), % at 7.58 µM; CFBE cells, YFP halide quenching; stimulated with forskolin plus potentiator P3; % fluorescence drop versus neutral controls; 0.36% of 350,000 active;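 active = mean added fluorescence quench of at least 8% versus neutral control, with both replicates also reaching 8%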;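 note: cells transiently co-express mutant CFTR-F508del with the halide-sensitive YFP; corrector assay measuring rescue of mutant channel to the surface after 24 h compound exposure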
# Statin myotox sup: suppressors of statin myotoxicity in C2C12 myotubes, primary screen, cell-based, single point, plate reader. C2C12 myotubes + simvastatin, ATP luminescence, 48 h; scaled: DMSO 0, geranylgeraniol control 100. AID 602340, 2012. rescue of ATP level, % at 7.49 µM. 0.78% of 330,000 active;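 active = mean ATP rescue above about 67%, or every replicate alone reaching that limit, limit read from the data, passing the limit was not always enough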;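 note: myotubes were challenged with 10 µM simvastatin during compound exposure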
# * marks the source's active call; other numbers are inactive results; nt = not tested or not shown; + = active, no number. Sampled rows, rich in hits. Any-hit rate of the full collection: about 1.4%.
SMILES,PglD inh,ARNT TACC3 PPI,F508del corr,Statin myotox sup
Cn1cc([N+](=O)[O-])c(C(=O)Nc2ccn(Cc3c(F)c(F)cc(F)c3F)n2)n1,nt,7,nt,144*
O=C(O)C[C@H]1C[C@@H]2c3cc(NS(=O)(=O)c4ccc(F)cc4)ccc3O[C@@H]2[C@@H](CO)O1,1,-4,0,2
O=C(CS(=O)(=O)c1ccccc1)NC1CCCCC1,-2,1,-4,12
COc1cc2oc3ccccc3c2cc1N(CC(=O)N1CCCCC1)S(=O)(=O)c1ccc(C)cc1,-6,-3,nt,106*
COc1cc(/C=N/Nc2nc(N3CCCC3)nc(N3CCCC3)n2)ccc1O,-168,17,nt,4
O=C(c1cccnc1)N1CC2(C1)[C@@H](c1ccccc1)[C@@H](CO)N2Cc1cccnc1,nt,nt,1,nt
COc1ccc(C(=O)N2CCC(C(=O)Nc3ccc4c(c3)OCCO4)CC2)cc1,1,17,nt,86*
O=C(C[C@@H]1C[C@@H]2c3cc(NC(=O)C4CCC4)ccc3O[C@@H]2[C@H](CO)O1)NCCc1ccccc1,2,-5,-3,-5
O=C(C[C@H]1CC[C@@H](NC(=O)C2CCOCC2)[C@@H](CO)O1)Nc1ccccc1,nt,nt,-1,nt
C[C@H]1CN([C@@H](C)CO)C(=O)c2cccc(NS(=O)(=O)c3ccc(F)cc3)c2O[C@@H]1CN(C)S(=O)(=O)c1ccccc1,-3,2,0,-24
CCN(CC)c1ccc(C(=C2C=CC(=[N+](CC)CC)C=C2)c2ccccc2)cc1,nt,23*,-9,nt
CCn1ncc(/C=N\NC(=O)c2ccc3c(c2)c(C)c(C)n3Cc2ccccc2)c1C,3,-2,nt,44
COc1ccc(NC(=O)N(C)C[C@@H]2Oc3ccc(NC(=O)Cc4cn(C)c5ccccc45)cc3CC(=O)N([C@H](C)CO)C[C@H]2C)cc1,1,-19,0,36
COc1ccc(OC)c(C(=O)Cn2nnc(-c3ccc(N4CCOCC4)cc3)n2)c1,4,-2,10*,-37
CCN(CC)c1ccc(C(=S)N2CCN(c3ccccc3)CC2)cc1,-3,nt,nt,80*
C/C=C/c1ccc2c(c1)O[C@@H](CN(C)C(=O)c1ccc(F)cc1)[C@H](C)CN([C@@H](C)CO)S2(=O)=O,3,6,nt,-6
CC1(C)CC(NC(=O)CCC2CCCC2)CC(C)(C)N1,-6,5,nt,106*
O=C(COC(=O)c1ccc([N+](=O)[O-])o1)NC1CCS(=O)(=O)C1 (configuration not stated),nt,31*,-1,nt
CCOc1cc(N2CCOCC2)c(OCC)cc1NC(=O)CN1C(=O)NC2(CCCCC2)C1=O,2,5,22*,-4
C[C@@H]1CN([C@@H](C)CO)C(=O)Cc2cc(N(C)C)ccc2O[C@@H]1CN(C)Cc1ccccc1,3,0,10*,-81
COc1ccc(NC(=O)NCc2ccccn2)cc1,1,-1,nt,110*
CCCN1[C@H](C(=O)N[C@@H](C)c2ccccc2)[C@@H](CO)[C@@H]2Cn3c(cccc3=O)[C@@H]21,nt,nt,-2,nt
Cc1ccc(NC(=O)c2c(C)noc2C)cc1S(=O)(=O)N1CCOCC1,0,-4,9.9*,0
Cc1ccc(S(=O)(=O)N(C)C[C@H]2Oc3ccc(NC(=O)C4CCCCC4)cc3CC(=O)N([C@@H](C)CO)C[C@@H]2C)cc1,11,-2,2,25
C[C@H]1CN([C@@H](C)CO)C(=O)c2cccc(NC(=O)Nc3ccc4c(c3)OCO4)c2O[C@@H]1CN(C)CC1CCCCC1,1,2,2,86*
SMILES,PglD inh,ARNT TACC3 PPI,F508del corr,Statin myotox sup
COc1ccc(CN(C)C[C@H]2OCCCC[C@H](C)Oc3ccc(NC(=O)c4ccccc4)cc3C(=O)N([C@H](C)CO)C[C@H]2C)cc1,-1,6,-1,nt
COc1ccc(NC(=O)c2cc([N+](=O)[O-])ccc2NC(=O)CNCc2ccccn2)c(OC)c1,-11,46*,0,8
COc1ccc(/C(C)=N/NC(=O)c2ccncc2)cc1,-3,47*,2,-7
Cc1cc(Cl)cc(C)c1OCCCCCn1ccnc1,2,9,-1,-9
NC(=Nc1ccccc1)Nc1ccccc1,-1,6,-1,9
O=C(COC(=O)/C=C/c1ccccc1Cl)NC(=O)NCc1ccccc1,-7,-16,8.9*,-7
COc1ccc(CN(C)C[C@H]2OCCCC[C@@H](C)Oc3ccc(NC(=O)NC4CCCCC4)cc3C(=O)N([C@H](C)CO)C[C@H]2C)cc1,0,5,0,nt
COc1ccc(NC(=O)N(C)C[C@H]2Oc3ccc(NS(=O)(=O)c4c(C)noc4C)cc3C(=O)N([C@H](C)CO)C[C@@H]2C)cc1,-5,-1,2,124*
NCC[C@@H]1CC[C@@H](NC(=O)c2ccccc2F)[C@H](CO)O1,0,3,-4,-12
COc1cc(C(=O)N/N=C(\c2ccccc2)c2ccccn2)cc(OC)c1OC,nt,nt,12*,nt
Cc1ccccc1NCc1ccc(O)c2ncccc12,-6,-129,1,-216
Cc1ccccc1-c1ccc([C@H]2[C@H](CO)N3C(=O)CN(C(=O)Cc4ccccn4)C[C@@H]23)cc1,nt,nt,-5,nt
CCc1c(C)nc(Nc2nc(C)c3cc(OC)ccc3n2)[nH]c1=O,-4,20,nt,-13
CCC(=O)N1CC(=O)N2[C@H](CO)[C@H](c3ccc(-c4ccccc4C)cc3)[C@@H]2C1,nt,nt,4,nt
COc1ccnc(CSC(N)=Nc2ccccc2OC)c1,5,62*,nt,-1
Cc1c(Cl)cccc1NC(=O)c1ncn[nH]1,-3,73*,4,4
CCN(CC)CCC(=O)Nc1cccc2c1C(=O)c1ccccc1C2=O,-5,7,24*,25
O=C(c1ccc(Br)cc1)N1CCCC1,2,21,nt,94*
N#CCCCSc1nnc(CSc2nc3ccccc3s2)n1-c1ccccc1,1,nt,nt,103*
CC(C)NC(=O)Nc1ccc2c(c1)CC(=O)N([C@@H](C)CO)C[C@@H](C)[C@@H](CN(C)Cc1ccc(Oc3ccccc3)cc1)O2,6,+,-3,-95
O/N=C/c1cc(Br)ccc1OCc1ccccc1F,-5,-1,nt,-10
c1ccc(C(c2ccccc2)N2CCN(Cc3nnnn3C3CCCC3)CC2)cc1,3,-12,nt,77*
C[C@@H]1CCCCO[C@@H](CN(C)S(=O)(=O)c2ccc(Cl)cc2)[C@H](C)CN([C@H](C)CO)C(=O)c2cc(NC(=O)Cc3ccccc3)ccc2O1,1,8,-3,nt
Cc1ccc(S(=O)(=O)Nc2ccc3c(c2)C(=O)N([C@@H](C)CO)C[C@H](C)[C@H](CN(C)S(=O)(=O)c2ccc(C)cc2)OCCCC[C@@H](C)O3)cc1,2,-30,9.1*,nt
O=C(N[C@@H]1C=C[C@@H](CC(=O)N2CCCCC2)O[C@@H]1CO)c1ccc2c(c1)OCO2,2,-2,-4,12
CN1C(=O)c2cc(NC(=O)c3ccc(F)c(F)c3)ccc2OC[C@H]2O[C@@H](CC(=O)Nc3ccc4c(c3)COC4)CC[C@@H]21,-2,-3,-2,102*
COc1cc(C(=O)Oc2cccc(C)c2)cc(OC)c1OC,-3,-8,nt,117*

# Compound activity as filed in PubChem.
